Compounds with a hit are over-represented: about 19% of the library has one in this group of screens.
TDP1 block: blocks human tyrosyl-DNA phosphodiesterase 1; recombinant TDP1, AlphaScreen DNA substrate cleavage; Potency, µM (series often up to 130 µM), actives largely listed as inhibitors; 0.28% of 350,000 active; AID 485290; note: nearly all actives have a fitted effect of over 40% in size
Target sequence (Q9NUW8 whole entry, looked up): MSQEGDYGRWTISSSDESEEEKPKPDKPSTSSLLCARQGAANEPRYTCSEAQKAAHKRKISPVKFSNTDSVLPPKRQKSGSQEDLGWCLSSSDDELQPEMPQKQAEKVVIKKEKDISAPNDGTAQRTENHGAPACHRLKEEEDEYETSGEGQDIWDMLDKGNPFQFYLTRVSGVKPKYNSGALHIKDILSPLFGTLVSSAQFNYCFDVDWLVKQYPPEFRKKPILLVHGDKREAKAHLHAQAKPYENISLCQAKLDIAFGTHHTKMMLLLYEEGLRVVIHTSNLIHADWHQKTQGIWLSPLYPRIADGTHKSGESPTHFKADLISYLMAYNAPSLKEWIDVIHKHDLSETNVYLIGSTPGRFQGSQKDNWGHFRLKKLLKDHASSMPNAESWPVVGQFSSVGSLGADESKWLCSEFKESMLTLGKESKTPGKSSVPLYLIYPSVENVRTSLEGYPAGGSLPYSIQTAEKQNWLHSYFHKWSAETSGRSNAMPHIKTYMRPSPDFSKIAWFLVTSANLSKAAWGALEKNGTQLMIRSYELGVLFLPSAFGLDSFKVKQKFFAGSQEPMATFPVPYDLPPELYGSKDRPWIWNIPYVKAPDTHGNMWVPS
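Here, a 5' biotin and 3' phosphotyrosine-FITC DNA oligonucleotide reports Tdp1 activity: intact substrate bridges AlphaScreen beads, while cleavage leaves a 3' phosphate and drops signal. All incubations at room temperature.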
IL1B secr inh: blocks inflammasome-driven IL-1 beta release; THP-1 LPS/ATP IL-1B secretion, AlphaLISA, 16 h; hits give low values; 4.7% of 360,000 active; activity change, % at 57.5 µM; in the data active = activity change below about -50%; inconclusive = mostly about -30% to -49%
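Secreted IL-1B measured by AlphaLISA bead assay after 16 h compound exposure of THP-1 cells; compounds (final up to 57.5 uM) added 1 h before LPS (250 ng/mL) and ATP (1.25 mM) stimulation; lower signal means less secretion.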
HepG2 viability: kills HepG2 cells in TGF-b inhibitor counter-screen; HepG2 CAGA-GFP viability, ATP luminescence, 18 h; Potency, µM (highest dose often 46.1 µM), actives largely listed as cytotoxic; 0.76% of 410,000 active; AID 588856
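HepG2 CAGA-GFP cells (1000/well, DMEM with 1% FBS) received compound, then TGF-beta at 500 pg/mL final, and were incubated 18 hours at 37 degrees C. Viability was read by CellTiter-Glo luminescence. Media-only wells were set as complete cell-killing and DMSO as no toxicity.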
TDP1 cell noCPT: qHTS for Inhibitors of human tyrosyl-DNA phosphodiesterase 1 (TDP1): qHTS in cells in absence of CPT; 15% of 420,000 active; DT40 Tdp1-/- hTDP1 cells, no CPT, ATP luminescence, 48 h; AID 686978, 2013; Potency, µM (top dose mostly 46.2 µM), usual class: inhibitors; note: nearly all actives have a fitted effect of over 55% in size
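No-CPT arm: Tdp1-/-;hTDP1 DT40 cells (400/well) plus compounds, incubated ≥48 hr at 37 °C. Readout CellTiter-Glo luminescence.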
TGFb SMAD3 inh: blocks TGF-b signaling; HepG2 CAGA-GFP TGF-b/SMAD3 reporter, GFP fluorescence, 18 h; TGF-beta stimulated, 500 pg/mL final; Potency, µM (titrated, usually from 46.1 µM), actives largely listed as inhibitors; 1.2% of 410,000 active; note: nearly all actives have a fitted effect of over 65% in size
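First, reporter cells (HEPG2 CAGA-GFP) rested 2 h at 37 degrees C. Next, compounds were pinned in and TGF-beta added to 500 pg/mL final. After 18 h, GFP was imaged per cell and summed per well.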
DT40 TDP1 CPT: growth inhibition of DT40 Tdp1-/-;hTDP1 cells with camptothecin (screen for TDP1 inhibitors); chicken DT40 Tdp1-/-;hTDP1 cells + 20 nM CPT, ATP luminescence, 48 h; Potency, µM (series often up to 46.2 µM), usual class: inhibitors; 12% of 420,000 active; note: nearly all actives have a fitted effect of over 55% in size
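Cell growth measured by CellTiter-Glo luminescence after a minimum 48 h, 37 C compound exposure with 20 nM CPT in Tdp1-knockout DT40 cells stably expressing hTDP1, seeded 400/well; qHTS titration format.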
Numbers stand for hits; – = inactive; ? = inconclusive; · = not tested or not shown; [ ] = another dose, or the depositor's remark. Unless noted, calls come from the whole dose curve; as a rule, active = well fitted curve in the direction sought with a large enough effect; inconclusive = small, poorly fitted or top-dose-only effect, or another doubt; inactive = no such curve, though single readings can be large; an effect the other way counts as inactive or inconclusive.

SMILES	TDP1 block	IL1B secr inh	HepG2 viability	TDP1 cell noCPT	TGFb SMAD3 inh	DT40 TDP1 CPT
COc1ccc2cc3cc(C(=O)Nc4ccccc4N4CCN(C)CC4)oc3nc2c1	–	-95.6	10µM	4.61µM	–	4.61µM
Cc1cc(C)c(S(=O)(=O)N2CCN(C(=O)c3c(C)nn(-c4ccccc4)c3Cl)CC2)c(C)c1	·	?	–	?	–	?
CCOC(=O)N1CCC(NCCNC(=O)c2cccs2)CC1	–	–	–	–	–	–
O=C(Nc1cccc(S(=O)(=O)N2CCCCC2)c1)c1ccc2ncsc2c1	·	–	–	?	?	?
CCOC(=O)c1cnc2ccc(C)cc2c1N(C)Cc1ccccc1	·	-68	–	?	–	?
O=S(=O)(c1ccc2[nH]c3c(c2c1)CCCC3)N1CCCCC1	–	–	–	23.1µM	?	?
COc1ccc(NCc2nnc(SCC(=O)NCc3ccco3)n2-c2ccccc2OC)cc1	–	–	–	–	–	–
CCOC(=O)Cc1[nH]nc2c1C(c1ccsc1)C(C#N)=C(N)O2 (stereo not given)	–	-64.8	–	?	–	?
Nc1nc(SCc2ccccc2Cl)c2ncn(C3OC(CO)C(O)C3O)c2n1 (stereo not given)	·	–	–	–	–	–
Cc1ccc(SC[C@H](CC(C)C)N2CCN(CCc3ccccc3)CCC2=O)cc1	–	–	–	?	?	?
CN(C)c1ccnc(Oc2ccccc2)c1C#N	–	–	–	–	–	?
COc1ccccc1C1=NOC(Cn2c(NCCCO)nc3c2c(=O)n(C)c(=O)n3C)C1 (stereo not given)	·	–	–	?	–	–
O=c1oc2ccccc2c(Nc2ccccc2O)c1[N+](=O)[O-]	–	–	–	–	–	–
O=C(Nc1c(C(=O)N2CCN(c3ccccc3)CC2)oc2ccccc12)c1ccc(Br)o1	–	·	–	21µM	–	23µM
Cc1cc(C)c2oc(=O)cc(CN3CCN(Cc4ccccc4)CC3)c2c1	·	–	–	?	–	18µM
CC1CCN(C(=O)Nc2cccc(NC(=O)N3CCC(C)CC3)c2)CC1	–	?	–	5.2µM	–	–
Cc1occc1C(=O)N/N=C/C1=C(N2CCOCC2)C(=C\c2ccc(Cl)cc2)/CC1	–	–	–	0.92µM	–	?
CCOc1ccc(NC(=O)C2=C(C)C(=O)OC23CCC(C)CC3)cc1 (stereo not given)	–	–	–	16µM	–	?
CCN(c1cccc(C)c1)S(=O)(=O)c1ccc2c(c1)CCN2C(C)=O	–	–	–	16µM	–	?
CC(=O)N(c1ccc2ccccc2c1)C1SC(=O)N(c2cccc(C)c2)C1=O (stereo not given)	·	·	·	–	·	–
COc1ccc(C(=O)CSc2nnc(CN3CCCCC3)n2-c2ccc(Cl)cc2)cc1OC	–	–	–	21µM	–	?
O=C(NC1CC1)c1ccc2c(c1)N(Cc1ccccc1)CCS2	–	–	–	–	–	?
NC(Cc1ccccc1)c1csc(Nc2nncc3ccccc23)n1 (stereo not given)	·	–	–	23.1µM	15.8µM	20.6µM
COc1cccc(CNc2nc3cc(-c4ccccc4CO)sc3c(=O)n2C)c1	·	–	–	?	–	18µM
CCOC(=O)C(Cc1ccc(NC(=O)/C(=C/c2ccccc2)NC(=O)c2ccccc2)cc1)N1C(=O)c2ccccc2C1=O (stereo not given)	–	–	–	5.8µM	–	5.2µM
SMILES	TDP1 block	IL1B secr inh	HepG2 viability	TDP1 cell noCPT	TGFb SMAD3 inh	DT40 TDP1 CPT
Cc1sc(N)nc1-c1c(C)n(C)c2ccccc12	·	–	–	–	–	?
CCOC(=O)C1(CCOc2ccccc2)CCN(Cc2ccc(O)c(OC)c2)CC1	·	–	–	18.4µM	–	?
CCc1ccccc1NC(c1nnc(-c2cccc(F)c2)o1)c1ccc(F)cc1Cl (stereo not given)	–	·	–	–	–	–
Cc1c(CNCCc2ccc(S(N)(=O)=O)cc2)c(C(=O)O)c(C)n1Cc1ccc(Cl)cc1	–	·	–	?	–	–
CCNC(=O)CN(c1ccc(C)cc1)S(=O)(=O)c1ccccc1	–	–	–	–	–	–
O=C1OCCN1C(=O)[C@H]1[C@H](c2ccc(Cl)cc2)C(c2ccc(F)cc2)=NN1c1ccc(Br)cc1	–	–	–	?	–	?
CC(=O)Nc1cccc(C(=O)NCc2ccc3c(c2)CCN3C(=O)c2ccc(F)cc2)c1	–	·	–	16µM	–	21µM
Cc1cccc(OCc2n[nH]c(=S)n2C2CCCCC2)c1	–	–	–	?	–	23µM
C=CCC(O)(C#Cc1ccccc1)c1ccccc1 (stereo not given)	–	·	·	·	·	·
COC(=O)CC1CC2(C(=O)OC)c3[nH]c4ccccc4c3CCN2C1=O (stereo not given)	·	–	–	–	–	–
Cc1ccc(-c2nn(-c3ccccc3)cc2/C=N/NC(=O)CSc2nnc(C)n2-c2ccccc2)cc1	–	-62	–	?	?	?
Cc1ccc(S(=O)(=O)N2CCCCC2)cc1C(=O)Nc1cccnc1	20µM	–	–	–	–	–
c1ccc2c(C3=NNC(=NC4CC4)SC3)c[nH]c2c1	–	-96	–	?	–	?
Cc1ccc(C)c(NC(=S)NCCc2c[nH]c3ccccc23)c1	–	-58	–	13µM	?	?
C#CCN1C=CC(=O)[C@@H](OC(=O)Nc2ccc(Br)cc2)[C@H]1c1ccccc1Br	·	–	–	?	13µM	?
Cc1ccc(/C=C/c2nc3ccccc3s2)s1	·	–	–	–	–	–
CCCc1nc2c(s1)CCc1onc(-c3cccc([N+](=O)[O-])c3)c1-2	–	–	–	–	–	–
CCN(CCCNC(=O)c1nn(-c2ccc(C)cc2)c(=O)c2c1c1ccccc1n2C)c1cccc(C)c1	–	·	–	?	–	–
CN(C(=O)COc1ccc(Br)cc1Cl)C1CCCCC1	–	-52.2	–	?	–	?
COc1cccc(-c2nn(C)c3sc(C(=O)N4CCN(c5cccc(C)c5)C(C)C4)cc23)c1 (stereo not given)	–	·	–	23µM	–	21µM
CCOc1cc(C=O)ccc1OS(=O)(=O)c1ccc(NC(C)=O)cc1	–	–	–	18µM	–	?
O=C(Nc1ncnc2sc3c(c12)CCCCC3)c1ccc(F)cc1	–	–	–	?	?	?
COc1ccc(OC)c(S(=O)(=O)NC(=O)C2(C)CCN2C(=O)C2(c3ccc(Cl)cc3)CC2)c1 (stereo not given)	·	–	–	–	–	–

Screening data deposited in PubChem BioAssay by National Center for Advancing Translational Sciences (NCATS).
